Compound activity (PubChem)
Shown are actives, neighbours in structure and some others; about 4.7% of the full set was active somewhere.
SUMO HTRF inh: inhibitors of in vitro SUMOylation cascade, primary screen, biochemical, HTRF, uHTS; SUMO-conjugating enzyme UBC9 (Homo sapiens), P63279; HTRF SUMOylation assay, SAE1/SAE2 + UBC9; inhibition, % at 35 µM; hit rate 0.36% among 290,000; AID 2006, 2009; in the data active = inhibition above about 50%, passing the limit was not always enough; inconclusive = no clear call, values can overlap the other calls
Target sequence (P63279 whole entry, looked up): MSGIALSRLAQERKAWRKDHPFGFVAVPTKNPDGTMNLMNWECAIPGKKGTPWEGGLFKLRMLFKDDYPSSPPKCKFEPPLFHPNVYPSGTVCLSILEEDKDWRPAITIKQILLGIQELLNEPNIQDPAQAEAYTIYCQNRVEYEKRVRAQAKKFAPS
MLLE-PAM2 inh: inhibitors of PABP1 MLLE–PAM2 peptide binding, primary screen, biochemical, fluorescence polarization, FITC-PAM2, GST-MLLE; Polyadenylate-binding protein 1 (Homo sapiens), P11940; inhibition, % at 20 µM; hit rate 0.36% among 360,000; AID 588489, 2011; in the data active = inhibition above about 35%, passing the limit was not always enough;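 also: plate controls were DMSO wells with GST-MLLE for no effect and wells lacking GST-MLLE protein for full effect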
ALR H2O2 inh: inhibitors of human ALR sulfhydryl oxidase, primary screen, biochemical, H2O2 detection, HRP-luminol luminescence, single point; FAD-linked sulfhydryl oxidase ALR (Homo sapiens), P55789; inhibition, % (no concentration beside the values); hit rate 3.8% among 290,000; AID 485317, 2010; purified ALR, DTT oxidation;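 active = mean replicate inhibition above about 79%, with every replicate also reaching it, limit read from the data; inconclusive = only one of the two criteria met; inactive = mean below limit and not every replicate reaching it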
Target sequence (P55789 whole entry, looked up): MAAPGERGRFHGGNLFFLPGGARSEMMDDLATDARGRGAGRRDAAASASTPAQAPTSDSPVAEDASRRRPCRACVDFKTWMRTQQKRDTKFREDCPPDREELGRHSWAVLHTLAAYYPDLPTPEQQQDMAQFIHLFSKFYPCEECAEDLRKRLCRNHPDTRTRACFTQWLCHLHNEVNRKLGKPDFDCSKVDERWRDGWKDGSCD
Efflux pump inh: inhibitors of Candida efflux pumps in yeast, primary screen, S. cerevisiae, Nile Red, multiplex | hit rate 0.44% among 330,000 | inhibition, % at 10 µM | S. cerevisiae Candida pump triplex;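 active = plate passing quality check with inhibition over a set limit, or well fluorescence over plate mean plus 4 SD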;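 also: Nile Red retained in pooled yeast measured as flow cytometry median fluorescence; 0% = buffer negative control and 100% = Enniatin B positive control; higher means more Nile Red kept so more efflux inhibition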
eIF4H inh: human eIF4H binding inhibitors, primary screen, translation initiation inhibitor project, biochemical, uHTS, fluorescence polarization; Eukaryotic translation initiation factor 4H (Homo sapiens), Q15056; eIF4H fluorescence polarization binding assay; inhibition, % at 35 µM; hit rate 0.94% among 290,000; AID 2012, 2009;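 also: calls also rest on retests at 20 µM and on dose response follow-up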
PABP polyA inh: PABP poly(A) RNA binding inhibitors, primary screen, biochemical, fluorescence polarization, uHTS. Polyadenylate-binding protein 1 (Homo sapiens), P11940. hit rate 1% among 290,000. inhibition, % at 35 µM;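 also: calls also rest on retests at 20 µM and on dose response follow-up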
* marks the source's active call; other numbers are inactive results; ? = inconclusive; . = no result given; + = active, no number; ! = a repeat was not active. Unless noted, no rule for the calls is given here.

SMILES	SUMO HTRF inh	MLLE-PAM2 inh	ALR H2O2 inh	Efflux pump inh	eIF4H inh	PABP polyA inh
COc1ccc(-n2nc(C(=O)NCC(=O)N3CCC4(CC3)OCCO4)c3ccccc3c2=O)cc1OC	1	5	-2	0	29	4
C=CC(=O)OCCO	.	11	.	.	.	.
COc1cc2c(cc1OC)C(c1c(O)n(CCc3ccccc3)c(=S)[nH]c1=O)NCC2 (centres undefined)	3	.	4	0	?	40*
CCN1CCN(Cc2cc(Br)cc(Br)c2O)CC1	-6	-8	99*	0	4	12
N#CC1=C(N)Oc2c(c(=O)oc3ccccc23)C1c1cccnc1 (centres undefined)	-1	2	23	0	1	2
CN=C(SCc1ccccc1)c1c(O)n(C)c(=O)n(C)c1=O	6	15	98*	0	2	-5
C/C(=N\Nc1ccccc1)c1c(O)n(-c2ccccc2)c(=O)[nH]c1=O	8	-1	99*	0	-2	5
CN1C(=O)/C(=C\c2ccc(N3CCCCCC3)cc2)C(=O)NC1=S	11	-66	-12	0	-1	9
Cc1nn(CC(C)C)c(Cl)c1C(=O)O	-3	-8	-19	0	4	-23
N#CC1=C(N)Oc2c(c(=O)sc3ccccc23)C1c1ccncc1 (centres undefined)	10	0	95*	0	3	5
CN1CC=C2C(C#N)=C(N)C(C#N)(C#N)C(c3ccncc3)C2C1 (centres undefined)	33	96	-18	0	122*	116*
COc1ccc(N=Cc2c(O)n(-c3ccc(C)cc3)c(=O)[nH]c2=O)cc1	40	13	-5	0	-6	-10
CNC(=O)Oc1ccc(N(C)C)cc1C(C)C	9	-13	92*	0	-3	4
CC1CN2C(=O)C1(c1ccccc1)C(=O)NC2=S (centres undefined)	.	7	.	.	.	.
Cc1ccc(-n2c(O)c(/C=N/N3CCCCCC3)c(=O)[nH]c2=O)cc1C	16	-4	.	0	10	-2
Cc1ccc(/C=C2\C(=O)NC(=O)N(Cc3ccccc3Cl)C2=O)o1	5	-72	99*	0	74	-13
O=c1[nH]c(=S)n(C2CC2)c(O)c1C=Nc1ccc2c(c1)OCO2	6	6	-30	0	68*	42
CN1CCN(c2ccc(N)cc2Cl)CC1	-1	-30	90*	0	16	17
Cc1ccc(-n2c(O)c(/C=N/Nc3ccccc3)c(=O)[nH]c2=O)cc1C	25	.	99*	0	-4	0
Cc1cc(N2CCCCC2)ccc1C=C1C(=O)N(C)C(=S)N(C)C1=O	17	-27	90*	0	24	3
COc1cccc(-n2nc(C(=O)N3CCC4(CC3)OCCO4)c3ccccc3c2=O)c1	23	-2	94*	0	-12	-10
CCC(C)n1c(O)c(C=Nc2cccc(C(F)(F)F)c2)c(=O)[nH]c1=S (centres undefined)	1	5	.	0	60*	+
CCN1CCN(Cc2cc(Br)ccc2O)CC1	-18	5	2	0	-9	10
O=[N+]([O-])c1ccc(N2CCOCC2)c2ccncc12	1	3	-35	0	-1	2
CCOP(=O)(OCC)C(O)c1ccc(N(C)C)cc1 (centres undefined)	17	-4	86*	0	4	6
SMILES	SUMO HTRF inh	MLLE-PAM2 inh	ALR H2O2 inh	Efflux pump inh	eIF4H inh	PABP polyA inh
Cc1c(CC(=O)N2C[C@H]3C[C@@H](C2)c2cccc(=O)n2C3)c(=O)oc2c(C)c(O)ccc12	54	17	89*	0	8	-10
CN1CCN(c2c(N)c(=O)oc3ccccc23)CC1	0	8	99*	0	-5	5
C=C(C)C(Cc1c(OC)ccc(C(=O)/C=C/c2ccc(O)cc2)c1O)OO (centres undefined)	.	-11	.	0	.	.
CN1CCN(c2ccccc2N)CC1	-2	6	-13	0	7	-10
Cc1c(CCC(=O)N2C[C@H]3C[C@@H](C2)c2cccc(=O)n2C3)c(=O)oc2c(C)c(O)ccc12	.	9	.	.	.	.
CC(=NCCO)c1c(O)n(C)c(=O)n(C)c1=O	13	-10	-12	0	-8	8
